The source made the active and inactive calls. The calls were made as follows: active = hit-call score of the fitted dose curve at least 0.9, where 1 is the maximum; inactive = score below 0.9.
Columns and labels:
[1] = BSK_MyoF_SRB: Viability Assessment in the BioMAP Diversity Plus: MyoF Assay (AID 2284267); conditions: primary human lung fibroblasts;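 also: total protein by SRB absorbance in parallel cultures as cytotoxicity measure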
Method in brief: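 Read-out is SRB absorbance at 560 nm, reflecting total protein in parallel lung fibroblast cultures harvested 24 h after compound addition. Cells were TCA-fixed (10%) and stained with 0.1% SRB; activity is referenced to DMSO.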

[2] = read-out: Matrix Metallopeptidase 1 (MMP1), MMP1 (gene 4312); experiment: BSK_MyoF_MMP1: BioMAP Diversity Plus: MyoF Assay for Matrix Metallopeptidase 1 (MMP1) Biomarker Activity (AID 2284268); conditions: primary human lung fibroblasts
Method in brief: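 MMP1 measured by ELISA 24 h after dosing primary human lung fibroblasts; cytotoxicity checked in parallel cultures by sulforhodamine B total-protein staining read at 560 nm.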

[3] = read-out: TIMP metallopeptidase inhibitor 1 (TIMP1), TIMP1 (gene 7076); experiment: BSK_MyoF_TIMP1: BioMAP Diversity Plus: MyoF Assay for TIMP metallopeptidase inhibitor 1 (TIMP1) Biomarker Activity (AID 2284269); conditions: primary human lung fibroblasts
Method in brief: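 TIMP-1 levels were determined by ELISA in human lung fibroblasts treated for 24 h. DMSO served as negative control and baseline for upward curve fitting.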

[4] = read-out: Intercellular Adhesion Molecule 1 (ICAM1), ICAM1 (gene 3383); experiment: BSK_BE3C_ICAM1: BioMAP Diversity Plus: BE3C Assay for Intercellular Adhesion Molecule 1 (ICAM1) Biomarker Activity (AID 2284278); conditions: primary human bronchial epithelial cells;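 also: cell-surface ICAM-1 protein level quantified by ELISA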
Method in brief: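 Human primary bronchial epithelial cultures; compound added; 24 h incubation; cell-surface ICAM-1 measured by ELISA; signal increase fitted relative to DMSO negative control.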

[5] = read-out: Interferon-inducible T-cell alpha chemoattractant (ITAC), CXCL11 (gene 6373); experiment: BSK_BE3C_ITAC: BioMAP Diversity Plus: BE3C Assay for Interferon-inducible T-cell alpha chemoattractant (ITAC) Biomarker Activity (AID 2284279); conditions: primary human bronchial epithelial cells
Method in brief: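 The assay measures I-TAC levels by ELISA in human primary bronchial epithelial cell cultures 24 hours after chemical treatment. Values reflect signal increase over the DMSO baseline.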

[6] = read-out: Interleukin-8 (IL8), CXCL8 (gene 3576); experiment: BSK_BE3C_IL8: BioMAP Diversity Plus: BE3C Assay for Interleukin-8 (IL8) Biomarker Activity (AID 2284280); conditions: primary human bronchial epithelial cells
Method in brief: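 IL-8 signal gain, normalised to DMSO vehicle, was scored after a 24 h chemical exposure of primary human bronchial epithelial cells, with detection by ELISA.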

[7] = read-out: Epidermal growth factor receptor (EGFR), EGFR (gene 1956); experiment: BSK_BE3C_EGFR: BioMAP Diversity Plus: BE3C Assay for Epidermal growth factor receptor (EGFR) Biomarker Activity (AID 2284281); conditions: primary human bronchial epithelial cells
Method in brief: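 Compound is added to human bronchial epithelial cells, cells incubate 24 h, then EGFR is detected by ELISA. Values reflect positive-direction fitting relative to DMSO.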

[8] = read-out: KRT18 (gene 3875); experiment: BSK_BE3C_Keratin818: BioMAP Diversity Plus: BE3C Assay for Keratin 818 Biomarker Activity (AID 2284282); conditions: primary human bronchial epithelial cells
Method in brief: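 Chemicals are added to human lung bronchial epithelial primary cells (BE3C system) and incubated 24 h. Keratin 8/18 is then measured by ELISA, with parallel SRB total-protein staining gauging overt cytotoxicity.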

[9] = read-out: Matrix Metallopeptidase 9 (MMP9), MMP9 (gene 4318); experiment: BSK_BE3C_MMP9: BioMAP Diversity Plus: BE3C Assay for Matrix Metallopeptidase 9 (MMP9) Biomarker Activity (AID 2284283); conditions: primary human bronchial epithelial cells
Method in brief: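 Cells were dosed, incubated 24 h, then assayed for MMP-9 by ELISA; activity was fitted upward against DMSO. The system used human lung primary bronchial epithelial cells, with SRB total-protein staining run alongside for cytotoxicity.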

[10] = read-out: Plasminogen activator inhibitor-1 (PAI1), SERPINE1 (gene 5054); experiment: BSK_CASM3C_PAI1: BioMAP Diversity Plus: CASM3C Assay for Plasminogen activator inhibitor-1 (PAI1) Biomarker Activity (AID 2284284); conditions: primary human coronary artery smooth muscle cells;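 also: PAI-1 protein level measured by ELISA 24 h after dosing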
[11] = read-out: Monocyte Chemoattractant Protein-1 (MCP1), CCL2 (gene 6347); experiment: BSK_hDFCGF_MCP1: BioMAP Diversity Plus: hDFCGF Assay for Monocyte Chemoattractant Protein-1 (MCP1) Biomarker Activity (AID 2284285); conditions: primary human foreskin fibroblasts
Method in brief: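 Human foreskin fibroblasts (hDFCGF system) were exposed to compound and secreted MCP-1 was measured by ELISA after 24 hours. Activity was fitted relative to DMSO. Cytotoxicity was checked by SRB total-protein staining in parallel cultures.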

Measured: outcome

CC1=CC=C(C(C)C)CC1
inactive: [1] | [2] | [3]

Nc1nc(N)nc(-c2ccccc2)n1
not listed: [1] | [2] | [3]
inactive: all other assays above

c1ccc2c(c1)[nH]c1ccccc12
inactive: [1] | [2] | [3]

C=CC(=O)NCOCCCC
inactive: [1] | [2] | [3]

Source: PubChem BioAssay (EPA / NIEHS)
